In the supplement of paper PMC3545927:
The list shows a part of the results. The hit rate among all sequences tested is not known here.

Molecular target: furin, P09958
Test: furin cleavage Z-score vs untreated control; higher = more cleavage, active = 3.5 or more, inactive = 1 or less, 8 variable residues between constant flanks
Method: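 Multiplexed peptide-cDNA fusion cleavage assay. 8-mer variable peptides flanked by constant Cys-Ala (N-term) and Ala-Gly-Asn-Ala-Ser-Ala-Ser-Ala (C-term) and conjugated to a cDNA oligonucleotide were bead-immobilised via the N-terminus. They were treated with purified furin at a 1:10 enzyme:substrate ratio in 50 mM HEPES pH 7.5, 1 mM CaCl2, 100 mM NaCl for 7.5, 15 or 30 min. Released cDNA was counted by next-generation sequencing, and log counts versus no-furin controls were lowess-adjusted and converted to robust Z-scores.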

furin, P09958, sequence (P09958 whole entry): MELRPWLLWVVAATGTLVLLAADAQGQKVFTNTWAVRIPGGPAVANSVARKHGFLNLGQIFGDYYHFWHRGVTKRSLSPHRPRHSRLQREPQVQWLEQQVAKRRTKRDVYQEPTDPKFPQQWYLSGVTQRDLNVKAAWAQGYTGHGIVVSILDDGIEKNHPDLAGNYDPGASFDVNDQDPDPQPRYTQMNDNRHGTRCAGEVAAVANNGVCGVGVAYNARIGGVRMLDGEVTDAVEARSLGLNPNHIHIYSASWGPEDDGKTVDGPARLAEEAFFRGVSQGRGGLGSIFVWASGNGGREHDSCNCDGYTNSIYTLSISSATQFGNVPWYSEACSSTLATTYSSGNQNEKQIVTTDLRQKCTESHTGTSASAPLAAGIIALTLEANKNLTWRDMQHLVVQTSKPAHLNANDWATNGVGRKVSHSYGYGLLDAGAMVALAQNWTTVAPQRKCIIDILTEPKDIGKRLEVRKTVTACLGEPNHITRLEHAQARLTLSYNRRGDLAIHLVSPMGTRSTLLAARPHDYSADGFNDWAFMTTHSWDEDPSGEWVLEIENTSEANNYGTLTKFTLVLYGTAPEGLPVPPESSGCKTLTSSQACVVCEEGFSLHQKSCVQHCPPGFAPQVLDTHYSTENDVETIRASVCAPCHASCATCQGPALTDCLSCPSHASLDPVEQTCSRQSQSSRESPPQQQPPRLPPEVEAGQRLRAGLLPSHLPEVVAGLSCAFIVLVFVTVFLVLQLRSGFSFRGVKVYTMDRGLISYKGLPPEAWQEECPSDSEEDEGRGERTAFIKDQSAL

| Sequence | furin cleavage Z-score (7.5 min) | furin cleavage Z-score (15 min) | furin cleavage Z-score (30 min) |
| --- | --- | --- | --- |
| CAMEECGQHLAGNASASA [HC22] | 0.622 (inactive) | 0.186 (inactive) | 1.5 |
| CARSYRYALQAGNASASA [FS-3101] | 2.16 | -0.873 (inactive) | -0.277 (inactive) |
| CARSKRASYVAGNASASA [FS-2808] | 5.25 (active) | 9.12 (active) | 8.21 (active) |
| CARSKRKKEVAGNASASA [FS-2304] | 1.21 | -0.317 (inactive) | -0.337 (inactive) |
| CARSKRRKYVAGNASASA [FS-3170] | -1.22 (inactive) | -0.271 (inactive) | 0.492 (inactive) |
| CARDKRSALQAGNASASA [FS-1945] | 8.56 (active) | 10.4 (active) | 8.42 (active) |
| CARAAICGKYAGNASASA [HC1629] | -0.897 (inactive) | -0.988 (inactive) | -0.655 (inactive) |
| CARDKRLAYSAGNASASA [FS-3217] | -0.235 (inactive) | -0.255 (inactive) | 0.271 (inactive) |
| CARDKKSLLQAGNASASA [FS-2133] | 0.497 (inactive) | 0.302 (inactive) | -0.611 (inactive) |
| CARSKRREMQAGNASASA [FS-3207] | 0.975 (inactive) | 0.582 (inactive) | 0.62 (inactive) |
| CARSKRAQTQAGNASASA [FS-2807] | 3.83 (active) | 4.65 (active) | 3.76 (active) |
| CARDKRWVKYAGNASASA [FS-2652] | 0.63 (inactive) | 2.15 | 6.84 (active) |
| CADPMEECSQAGNASASA [HC1819] | 0.273 (inactive) | -1.88 (inactive) | -0.65 (inactive) |
| CAELEVPCHRAGNASASA [HC2445] | 0.172 (inactive) | 0.852 (inactive) | 0.435 (inactive) |
| CAMGFSYDTRAGNASASA [HC1478] | -0.658 (inactive) | -1.06 (inactive) | -0.421 (inactive) |
| CATTMCSGSWAGNASASA [HC1866] | -0.934 (inactive) | -1.58 (inactive) | -0.286 (inactive) |
| CAVVCCSMSVAGNASASA [HC2090] | -0.627 (inactive) | 0.955 (inactive) | 1.16 |
| CARSKRIWLDAGNASASA [FS-1929] | 0.312 (inactive) | 0.0956 (inactive) | 0.362 (inactive) |
| CARSKRGTEDAGNASASA [FS-3084] | 8.96 (active) | 9.33 (active) | 8.39 (active) |
| CARDKRKQRQAGNASASA [FS-2205] | 1.77 | 4.76 (active) | 3.43 |
| CARSKRRDANAGNASASA [FS-2306] | -0.438 (inactive) | 0.401 (inactive) | 2.07 |
| CARSKRVLWDAGNASASA [FS-2525] | -1.38 (inactive) | -1.33 (inactive) | -0.22 (inactive) |
| CARSKRALENAGNASASA [FS-2523] | 9.22 (active) | 11 (active) | 8.18 (active) |
| CARDKRKLGAAGNASASA [FS-1691] | -0.964 (inactive) | 0.648 (inactive) | 1.45 |
